# PubChem BioAssay (Tox21)
# Where “and” joins values, the source holds several entries; their conditions need not be identical. Equal entries are not always repeated. Where a structure was tested more than once in an assay, its records may differ in their call. Calls of active or inactive are those of the source. Entries that show only a call come without a potency. Unless noted, calls come from the whole dose curve; as a rule, active = well fitted curve in the direction sought with a large enough effect in the repeat runs; inconclusive = weak or mixed curves; inactive = no such curve, though single readings can be large; an effect the other way counts as inactive or inconclusive.
# Legend:
# [1] = biological target: Estrogen receptor (Homo sapiens) (UniProt P03372); assay: qHTS assay to identify small molecule antagonists of the estrogen receptor alpha (ER-alpha) signaling pathway (AID 743069; active = well fitted curve in the direction sought with a large enough effect in the signal ratio in the repeat runs, not every such curve was filed as active; inconclusive = weak or mixed curves, or effect the other way; inactive = no such curve, though single readings can be large or run the other way; the % refers to the signal ratio; note: potency is the fitted concentration of half-maximal effect)
# Summary of the method: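 Fluorescence intensity from a beta-lactamase FRET substrate served as the read-out. Cells: HEK293 with stably integrated ER-alpha-UAS-bla reporter. Agonist 17beta-estradiol was co-added with compounds; incubation 18 hr at 37C, substrate 2 hr at room temperature.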
# [2] = biological target: Estrogen receptor (Homo sapiens) (UniProt P03372); assay: qHTS assay to identify small molecule agonists of the estrogen receptor alpha (ER-alpha) signaling pathway (AID 743075; calls by dose curve; note: potency is the fitted concentration of half-maximal effect)
# [3] = biological target: Estrogen receptor (Homo sapiens) (UniProt P03372); assay: qHTS assay to identify small molecule agonists of the estrogen receptor alpha (ER-alpha) signaling pathway using the BG1 cell line (AID 743079); details: BG1Luc4E2 cells, ERE-luciferase agonist, 22 h; activation: at 70.3 µM (top of the series); note: nearly all actives have a fitted effect of over 20% in size; note: potency is the fitted concentration of half-maximal effect
# [4] = qHTS assay to identify small molecule antagonists of the estrogen receptor alpha (ER-alpha) signaling pathway using the BG1 cell line (AID 743080; calls by dose curve;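 note: BG1 cells stimulated with 17beta-estradiol alongside compound; nearly all actives have a fitted effect of over 25% in size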)
# Summary of the method: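 Luciferase inhibition measured with ONE-Glo after 30 min at RT in BG1Luc4E2 cells given test compounds and 17beta-estradiol for 21.5 h at 37 C; CellTiter-Fluor viability read in the same wells beforehand.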
# Aromatase (Homo sapiens) = Aromatase (Homo sapiens) (UniProt P11511); assay: qHTS assay to identify aromatase inhibitors (AID 743083); note: nearly all actives have a fitted effect of over 55% in size
# [5] = qHTS assay to identify aromatase inhibitors - cell viability counter screen (AID 743084);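 note: cells stimulated with testosterone during compound exposure; nearly all actives have a fitted effect of over 55% in size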
# [6] = qHTS assay to identify small molecule that activate the aryl hydrocarbon receptor (AhR) signaling pathway - cell viability counter screen (AID 743086); note: nearly all actives have a fitted effect of over 45% in size; note: potency is the fitted concentration of half-maximal effect
# Summary of the method: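 Cytotoxicity counter screen: CellTiter-Fluor signal (30 min, 37 C) in 4000 HepG2 cells/well carrying the DRE-luciferase reporter, following 24 h compound exposure at 37 C.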
# [7] = biological target: Peroxisome proliferator-activated receptor gamma (Homo sapiens) (UniProt P37231); assay: qHTS assay to identify small molecule agonists of the peroxisome proliferator-activated receptor gamma (PPARg) signaling pathway (AID 743094; active = well fitted activation curve with a large enough effect in the signal ratio in the repeat runs, not every such curve was filed as active; inconclusive = weak or mixed curves, or effect the other way; inactive = no such curve, though single readings can be large or run the other way; the % refers to the signal ratio)
# Summary of the method: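 Reporter activation was scored by fluorescence of cleaved LiveBLAzer B/G substrate (1 h, room temperature) in PPARg-bla HEK293H cells previously treated 17 h at 37C with DMSO-dissolved compounds.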
# [8] = qHTS assay to identify small molecule phospholipidosis (PLD) inducers (AID 1259344; active = well fitted curve in the direction sought with a large enough effect; inconclusive = small, poorly fitted or top-dose-only effect, or another doubt; inactive = no such curve, though single readings can be large; an effect the other way counts as inactive or inconclusive)
# Summary of the method: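 Accumulated phospholipid, stained red by LipidTOX during 24 h compound treatment of HepG2 cells at 37 C, is quantified from images as pit number and intensity, normalised per cell using Hoechst-stained nuclei.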
# [9] = biological target: Nuclear receptor subfamily 1 group I member 2 (Rattus norvegicus) (UniProt Q9R1A7); assay: Rat pregnane X receptor (rPXR) activation by small molecules, qHTS assay (AID 1346983); details: rPXR luciferase reporter cells, One-Glo luminescence, 24 h; max activation: stronger effect = higher value; note: nearly all actives have a fitted effect of over 20% in size
# Summary of the method: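 Luminescent readout (One-Glo luciferase, 30 min room temperature) followed 24 hr compound treatment at 37 C of rPXR cells plated 2,000 per well and preincubated 5hr; qHTS format with compounds delivered in DMSO.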
# [10] = biological target: Nuclear receptor subfamily 1 group I member 2 (Homo sapiens) (UniProt O75469); assay: CYP3A4 induction through human pregnane X receptor (PXR) by small molecules, qHTS assay (AID 1346984); note: nearly all actives have a fitted effect of over 40% in size
# Summary of the method: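 Induction measured in HepG2-based DPX-2 cells co-expressing human PXR and a CYP3A4 promoter-driven luciferase. After a 24-hour compound exposure, cells received CYP3A4 luciferin substrate at 3uM final for 3 hours, and light output was then recorded.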
# [11] = qHTS assay to identify small molecule antagonists of the estrogen receptor alpha (ER-alpha) signaling pathway - cell viability counter screen (AID 743074; calls by dose curve; note: nearly all actives have a fitted effect of over 45% in size; note: potency is the fitted concentration of half-maximal effect)
# [12] = qHTS assay to identify small molecule antagonists of the estrogen receptor alpha (ER-alpha) signaling pathway using the BG1 cell line - cell viability counter screen (AID 743081);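 note: compound given together with 17beta-estradiol as the ER stimulus; nearly all actives have a fitted effect of over 45% in size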; note: potency is the fitted concentration of half-maximal effect
# [13] = qHTS assay to identify small molecule antagonists of the thyroid receptor (TR) signaling pathway - cell viability counter screen (AID 743064); note: nearly all actives have a fitted effect of over 50% in size; note: potency is the fitted concentration of half-maximal effect
# Summary of the method: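 Plate GH3.TRE-Luc cells; incubate 4 h at 37 °C; add compound, then T3 to 1 nM final; incubate 23.5 h; add CellTiter-Fluor; incubate 30 min at 37 °C, 5% CO2; read fluorescence.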
# [14] = qHTS assay to identify small molecule antagonists of the thyroid receptor (TR) signaling pathway (AID 743065); note: nearly all actives have a fitted effect of over 55% in size; note: potency is the fitted concentration of half-maximal effect
# Summary of the method: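 Antagonism measured as loss of luciferase signal in GH3 cells stably carrying a TRE-luciferase reporter, co-treated with compound and T3 (1 nM final) for 23.5 h at 37 C. Viability was read in the same well by CellTiter-Fluor.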
# [15] = tested on: thyroid hormone receptor (rat, GH3 cells); assay: qHTS assay to identify small molecule agonists of the thyroid receptor (TR) signaling pathway (AID 743066; calls by dose curve; note: potency is the fitted concentration of half-maximal effect)
# [16] = biological target: Aryl hydrocarbon receptor (Homo sapiens) (UniProt P35869); assay: qHTS assay to identify small molecule that activate the aryl hydrocarbon receptor (AhR) signaling pathway (AID 743085);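 note: HG2L7.5c1 human HepG2 liver cells with stably integrated DRE-driven firefly reporter; nearly all actives have a fitted effect of over 15% in size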
# Summary of the method: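 Steps: seed HepG2-AhR-luc cells; allow 5 h at 37C; pin-transfer test compound or vehicle; incubate 24 h at 37C; add viability dye (30 min, 37C) and read fluorescence; add luciferase substrate (30 min, RT) and read luminescence.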
# [17] = biological target: Nuclear receptor subfamily 1 group I member 2 (Homo sapiens) (UniProt O75469); assay: Human pregnane X receptor (PXR) activation by small molecules, qHTS assay (AID 1346985); note: nearly all actives have a fitted effect of over 40% in size
# Summary of the method: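 DPX-2 cells (HepG2 co-transfected with a PXR response element and a CYP3A4-promoter luciferase construct) were seeded at 2,000 per well, rested 5 hr at 37C, then exposed to DMSO-dissolved compounds for 24 hr. Activation was read as luciferase luminescence.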
# Chain of Aromatase (Homo sapiens) (P11511 whole entry, looked up): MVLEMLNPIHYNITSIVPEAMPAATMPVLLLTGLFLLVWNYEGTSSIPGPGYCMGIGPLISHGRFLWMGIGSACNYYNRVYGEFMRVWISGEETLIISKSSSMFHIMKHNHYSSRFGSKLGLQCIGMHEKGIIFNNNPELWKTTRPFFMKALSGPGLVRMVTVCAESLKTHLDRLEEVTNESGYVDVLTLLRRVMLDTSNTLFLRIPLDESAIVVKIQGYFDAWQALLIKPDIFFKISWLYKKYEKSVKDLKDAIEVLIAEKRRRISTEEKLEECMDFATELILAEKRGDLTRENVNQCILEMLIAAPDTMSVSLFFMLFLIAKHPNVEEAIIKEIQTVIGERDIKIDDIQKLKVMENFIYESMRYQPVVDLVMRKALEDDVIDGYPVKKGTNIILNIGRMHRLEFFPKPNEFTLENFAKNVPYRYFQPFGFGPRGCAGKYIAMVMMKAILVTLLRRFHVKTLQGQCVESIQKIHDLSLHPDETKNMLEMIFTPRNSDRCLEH
# Chain of Peroxisome proliferator-activated receptor gamma (Homo sapiens) (P37231 whole entry, looked up): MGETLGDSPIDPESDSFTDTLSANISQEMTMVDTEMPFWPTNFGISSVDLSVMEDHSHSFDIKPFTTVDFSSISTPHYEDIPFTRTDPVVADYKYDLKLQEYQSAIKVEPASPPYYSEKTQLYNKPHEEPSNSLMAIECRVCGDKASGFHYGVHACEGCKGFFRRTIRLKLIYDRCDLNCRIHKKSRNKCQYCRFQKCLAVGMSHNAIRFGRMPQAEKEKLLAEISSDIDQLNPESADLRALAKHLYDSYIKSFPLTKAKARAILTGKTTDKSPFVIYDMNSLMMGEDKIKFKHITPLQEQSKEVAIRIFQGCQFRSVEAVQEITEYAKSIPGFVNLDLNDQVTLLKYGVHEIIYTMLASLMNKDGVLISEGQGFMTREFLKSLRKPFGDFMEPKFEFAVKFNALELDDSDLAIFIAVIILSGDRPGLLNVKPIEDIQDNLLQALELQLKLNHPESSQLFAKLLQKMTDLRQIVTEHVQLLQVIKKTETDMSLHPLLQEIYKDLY
# Chain of Nuclear receptor subfamily 1 group I member 2 (Rattus norvegicus) (Q9R1A7 whole entry, looked up): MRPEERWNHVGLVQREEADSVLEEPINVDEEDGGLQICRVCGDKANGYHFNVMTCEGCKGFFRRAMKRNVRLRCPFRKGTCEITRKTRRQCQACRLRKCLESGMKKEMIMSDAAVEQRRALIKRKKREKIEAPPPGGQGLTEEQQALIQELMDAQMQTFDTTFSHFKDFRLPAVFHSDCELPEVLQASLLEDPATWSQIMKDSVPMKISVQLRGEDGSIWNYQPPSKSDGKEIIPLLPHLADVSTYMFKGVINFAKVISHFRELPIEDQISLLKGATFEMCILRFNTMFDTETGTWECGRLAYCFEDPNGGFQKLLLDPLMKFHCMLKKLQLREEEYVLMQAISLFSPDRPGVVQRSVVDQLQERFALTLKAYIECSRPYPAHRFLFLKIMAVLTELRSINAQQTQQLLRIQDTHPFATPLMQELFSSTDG
# Chain of Aryl hydrocarbon receptor (Homo sapiens) (P35869 whole entry, looked up): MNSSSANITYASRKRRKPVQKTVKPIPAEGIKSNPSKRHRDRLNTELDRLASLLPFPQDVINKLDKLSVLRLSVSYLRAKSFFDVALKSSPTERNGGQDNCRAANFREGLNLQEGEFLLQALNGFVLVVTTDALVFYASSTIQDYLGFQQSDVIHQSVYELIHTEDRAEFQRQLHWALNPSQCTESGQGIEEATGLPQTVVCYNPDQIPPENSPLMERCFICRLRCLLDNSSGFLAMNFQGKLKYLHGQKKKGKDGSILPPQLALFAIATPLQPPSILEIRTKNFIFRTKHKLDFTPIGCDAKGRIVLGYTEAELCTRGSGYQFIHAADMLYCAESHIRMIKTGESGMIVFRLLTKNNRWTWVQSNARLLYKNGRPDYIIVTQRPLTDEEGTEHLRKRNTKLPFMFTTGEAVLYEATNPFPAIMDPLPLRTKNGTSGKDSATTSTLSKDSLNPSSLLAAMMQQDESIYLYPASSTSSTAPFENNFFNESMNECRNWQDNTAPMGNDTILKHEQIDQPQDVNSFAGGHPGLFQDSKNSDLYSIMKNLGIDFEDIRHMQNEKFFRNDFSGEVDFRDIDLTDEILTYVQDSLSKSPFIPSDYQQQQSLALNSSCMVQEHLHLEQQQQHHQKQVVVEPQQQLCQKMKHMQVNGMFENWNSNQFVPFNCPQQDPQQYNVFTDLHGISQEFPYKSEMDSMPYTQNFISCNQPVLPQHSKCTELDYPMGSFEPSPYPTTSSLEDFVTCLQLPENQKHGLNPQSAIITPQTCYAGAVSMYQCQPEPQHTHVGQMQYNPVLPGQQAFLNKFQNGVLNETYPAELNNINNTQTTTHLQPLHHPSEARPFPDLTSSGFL
# Chain of Estrogen receptor (Homo sapiens) (P03372 whole entry, looked up): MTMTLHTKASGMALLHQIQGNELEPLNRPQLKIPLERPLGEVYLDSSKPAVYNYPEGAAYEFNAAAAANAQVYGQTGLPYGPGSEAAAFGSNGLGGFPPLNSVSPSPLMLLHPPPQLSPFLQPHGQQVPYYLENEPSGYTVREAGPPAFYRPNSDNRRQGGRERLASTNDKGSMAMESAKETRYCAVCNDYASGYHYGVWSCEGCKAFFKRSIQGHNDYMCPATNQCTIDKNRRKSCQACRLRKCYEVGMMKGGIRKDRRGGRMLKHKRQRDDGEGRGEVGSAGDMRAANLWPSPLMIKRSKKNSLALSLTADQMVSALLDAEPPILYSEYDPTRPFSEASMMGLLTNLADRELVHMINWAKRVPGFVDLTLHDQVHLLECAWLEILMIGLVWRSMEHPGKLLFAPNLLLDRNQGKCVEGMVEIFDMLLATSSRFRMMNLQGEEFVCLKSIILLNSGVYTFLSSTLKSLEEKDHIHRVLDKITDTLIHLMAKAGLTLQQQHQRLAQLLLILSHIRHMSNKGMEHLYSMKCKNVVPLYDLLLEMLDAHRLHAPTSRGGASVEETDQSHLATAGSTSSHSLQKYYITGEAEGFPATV
Compound,Potency [1],Potency [2],Potency [3],Potency [4],Potency (Aromatase (Homo sapiens)),Potency [5],Potency [6],Potency [7],Potency [8],max activation [9],Potency [10],Potency [11],Potency [12],Potency [13],Potency [14],Potency [15],Potency [16],Potency [17],PLD induction [8]
C=C[C@]1(C)C[C@@H](OC(=O)CO)[C@]2(C)[C@H](C)CC[C@]3(CCC(=O)[C@H]32)[C@@H](C)[C@@H]1O,inactive,inactive,inactive,inactive,inactive,inactive,inactive,inactive,inactive,,,,,,,,,,
Nc1ccc(S(=O)(=O)Nc2ncccn2)cc1,,,,,,,,,,-1.29% (inactive),inactive,,,,,,,,
Clc1ccc(COC(Cn2ccnc2)c2ccc(Cl)cc2Cl)c(Cl)c1 (configuration not stated),inactive,inactive,inactive,inactive,,inactive,inactive,inactive,inactive,,,inactive,inactive,,,,,,
CC(O)[C@H]1CC[C@H]2[C@@H]3CC[C@@H]4C[C@@H](O)CC[C@]4(C)[C@H]3CC[C@]12C (some centres not stated),inactive,3.38 µM [inconclusive] (active),9.44 µM (active),inactive,inactive,inactive,inactive,inactive,,2.94% (inactive),inactive,inactive,inactive,inactive,inactive,inactive,inactive,inactive,
Cc1ncc(COP(=O)(O)O)c(CN)c1O,inactive,inactive,inactive,inactive,inactive,inactive,inactive,inactive,,0.341% (inactive),inactive,,inactive,inactive,inactive,inactive,inactive,inactive,
CCOC(=O)CCC(=O)O[C@H]1[C@H](O[C@@H]2[C@@H](C)[C@H](O[C@H]3C[C@@](C)(OC)[C@@H](O)[C@H](C)O3)[C@@H](C)C(=O)O[C@H](CC)[C@@](C)(O)[C@H](O)[C@@H](C)C(=O)[C@H](C)C[C@@]2(C)O)O[C@H](C)C[C@@H]1N(C)C,inactive,inactive,inactive,inactive,inactive,inactive,inactive,inactive,inactive,,,inactive,,,,,inactive,,
CCOC(=O)[C@@H](N)CS,inactive,inactive,29.8 µM (active),inactive,inactive,inactive,inactive,inactive,,-2.02% (inactive),inactive,inactive,inactive,inactive,inactive,inactive,inactive,inactive,
NC[C@@H]1O[C@H](O[C@H]2[C@@H](O)[C@H](O[C@@H]3[C@@H](O)[C@H](N)C[C@H](N)[C@H]3O[C@H]3O[C@H](CN)[C@@H](O)[C@H](O)[C@H]3N)O[C@@H]2CO)[C@H](N)[C@@H](O)[C@@H]1O,inactive,inactive,inactive,inactive,inactive,inactive,,inactive,inactive,,,inactive,inactive,,,,inactive,,
N[C@@H](C(=O)N[C@@H]1C(=O)N2C(C(=O)O)=C(CSc3cn[nH]n3)CS[C@H]12)c1ccc(O)cc1,,,,,inactive,inactive,inactive,inactive,inactive,,,inactive,inactive,,,,inactive,,
CCC(CN)CC(C)CCNCC(O)CNCC(C)CC(CC)CN (configuration not stated),inactive,inactive,inactive,inactive,inactive,inactive,inactive,inactive,,,,inactive,inactive,,,,inactive,,-0.745% [at 7.66 µM] (inactive)
CCNC(=O)[C@@H]1CCCN1C(=O)[C@H](CCCN=C(N)N)NC(=O)[C@H](CC(C)C)NC(=O)[C@@H](CC(C)C)NC(=O)[C@H](Cc1ccc(O)cc1)NC(=O)[C@H](CO)NC(=O)[C@H](Cc1c[nH]c2ccccc12)NC(=O)[C@H](Cc1cnc[nH]1)NC(=O)[C@@H]1CCC(=O)N1,,,,inactive,inactive,inactive,inactive,inactive,inactive,,,inactive,,,,,inactive,,
CO[C@@H]1[C@@H](O[C@@H]2O[C@H](C)[C@@H](O[C@H]3C[C@@](C)(O)[C@@H](OC(=O)CC(C)C)[C@H](C)O3)[C@H](N(C)C)[C@H]2O)[C@@H](CC=O)C[C@@H](C)C(=O)/C=C/C2OC2C[C@@H](C)OC(=O)C[C@H]1OC(C)=O (some centres not stated),,inactive,,inactive,inactive,,,,,-11.7% (inactive),inactive,inactive,,29.8 µM (active),23.7 µM (active),inactive,inactive,inactive,
CC(CN(C)C)CN1c2ccccc2S(=O)(=O)c2ccccc21 (configuration not stated),inactive,inactive,inactive,inactive,inactive,,,inactive,inactive,,,inactive,,,,inactive,inactive,,
CNC(C)[C@@H]1CC[C@@H](N)[C@@H](O[C@H]2[C@H](O)[C@@H](O[C@H]3OC[C@](C)(O)[C@H](NC)[C@H]3O)[C@H](N)C[C@@H]2N)O1 (some centres not stated),,,,,,,,,,-0.0148% (inactive),inactive,,,,,,,inactive,
Cc1cc(-n2c(=O)[nH]c(=O)n(C)c2=O)ccc1Oc1ccc(S(=O)(=O)C(F)(F)F)cc1,,inactive,,,inactive,inactive,inactive,,inactive,,,,inactive,,,9.44 µM (active),inactive,,
CCC(C)[C@H]1O[C@]2(C=C[C@@H]1C)C[C@@H]1C[C@@H](C/C=C(\C)[C@@H](O[C@H]3C[C@H](OC)[C@@H](O[C@H]4C[C@H](OC)[C@H](NC(C)=O)[C@H](C)O4)[C@H](C)O3)[C@@H](C)/C=C/C=C3\CO[C@@H]4[C@H](O)C(C)=C[C@@H](C(=O)O1)[C@]34O)O2 (some centres not stated),1.69 µM [inconclusive] (active),inactive,,,inactive,inactive,11.9 µM (active) and 29.8 µM (active),,inactive,,,8.49 µM (active) and 26.8 µM (active),23.7 µM (active) and inactive,,,,inactive,,
